# Compound activity as filed in PubChem BioAssay.
# GPR151 ag – activators of human GPR151. Q8TDV0. PathHunter beta-arrestin GPR151 cells, luminescence. activation, % at 11.2 µM. actives 1% (n = 650,000). AID 1508602; in the data active = activation above about 4.9%;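 note: 0% = median of compound wells and 100% = cells with positive control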
# Target sequence (Q8TDV0 whole entry, looked up): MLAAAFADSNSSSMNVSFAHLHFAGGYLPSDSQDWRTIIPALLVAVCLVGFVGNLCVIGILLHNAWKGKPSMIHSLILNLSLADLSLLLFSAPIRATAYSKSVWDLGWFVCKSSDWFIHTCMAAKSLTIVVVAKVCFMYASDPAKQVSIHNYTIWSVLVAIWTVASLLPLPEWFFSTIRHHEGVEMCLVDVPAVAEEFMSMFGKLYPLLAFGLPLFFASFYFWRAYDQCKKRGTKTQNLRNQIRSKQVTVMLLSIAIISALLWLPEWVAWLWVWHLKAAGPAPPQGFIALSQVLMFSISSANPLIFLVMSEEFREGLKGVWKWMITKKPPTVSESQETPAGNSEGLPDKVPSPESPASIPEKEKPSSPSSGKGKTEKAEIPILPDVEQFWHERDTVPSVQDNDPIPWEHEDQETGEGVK
# FBW7 activator – human FBW7 E3 ligase activation, primary screen; Q969H0; AlphaScreen FBW7–phospho-cyclin E peptide binding, activator screen; normalized activity (activation), % at 26.1 µM; actives 0.13% (n = 650,000); AID 1259310; in the data active = normalized activity above about 1.9%;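 note: purified mutant Fbw7 with reduced substrate affinity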
# MITF inh – human MITF inhibition, primary screen; inhibition, % at 2.6 µM; AlphaScreen MITF homodimerization, bead proximity signal; actives 0.91% (n = 650,000); O75030; in the data active = inhibition above about 50%;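 note: 0% = vehicle wells with protein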
# TEAD-YAP block – TEAD-YAP interaction inhibition; actives 1.4% (n = 640,000); HEK-TIYL cells, TEAD-Gal4/YAP UAS-luciferase luminescence; inhibition, % at 9.12 µM; AID 1259422; in the data active = inhibition above about 32%;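 note: 0% = median of test compound wells and 100% = reference inhibitor wells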
# * marks the source's active call; other numbers are inactive results. This is a sample that favours compounds with a hit; in the whole collection about 3.4% have one here.
SMILES,GPR151 ag,FBW7 activator,MITF inh,TEAD-YAP block
CN1CCN(Cc2c(O)ccc3cc(-c4ccc(F)cc4)c(=O)oc23)CC1,-1.1,0.1,-10.5,3.4
COCCCNC(=S)Nc1ccccc1OC,-1.3,-0.2,-9.5,-6.8
CCCOC1CCCN(Cc2c(C(=O)N(C)CCc3ccccc3)nc3sccn23)C1 (stereo not drawn),4.8,0.1,15.7,-1.8
Cc1cc(N2Cc3ccccc3C2)ccc1C=O,-3.3,-0.1,0.6,-34.1
COc1ccc(OCc2nn3c(-c4cccc(Cl)c4)nnc3s2)cc1,0.9,0.2,0.3,4.0
CCC(C)Oc1ccccc1C1CC(=O)NC2=C1C(=O)CCC2 (stereo not drawn),-1.0,0.1,5.4,38.2*
COc1ccc(-c2cn3ccccc3n2)cc1,-8.9,-0.1,4.7,66.3*
CC(=O)OCCNC(=O)/C(=C\c1ccco1)NC(=O)c1ccccc1,1.3,0.0,-14.6,-3.0
COc1cccc(CN(C)CCN(C)C)c1O,-1.9,0.1,-0.6,0.6
Fc1cc(-c2nc(Nc3cccc(CN4CCCC4)c3)ncc2F)cc(N2CCOCC2)c1,-1.1,0.4,11.0,93.3*
Cc1ccc(/C=C/c2cc(=O)n3ccsc3n2)cc1,-1.8,0.0,-8.0,48.6*
COc1ccc(CC(=O)Nc2nc3c(s2)C(=O)CC(C)(C)C3)cc1,0.2,0.0,-5.1,1.2
COc1ccc(-c2csc(NC(=O)c3ccccc3NS(=O)(=O)c3ccc(C)cc3)n2)cc1,0.7,0.0,-5.1,37.7*
CC1(C)NC(=O)N(CCOc2ccc([N+](=O)[O-])cc2)C1=O,1.0,-0.2,-4.2,-3.8
Cc1ncn(-c2ccc(Nc3ncc4cccc(-c5ccccc5F)c4n3)cc2)n1,-2.4,0.6,27.5,-14.2
COc1cccc(-c2cc(C(=O)Nc3cccc(O)c3)no2)c1,-1.9,0.0,-2.6,88.6*
N#CCCN(C(=O)CCl)c1ccccc1F,-1.6,0.0,13.2,46.2*
CC1CN(C(C)C)CCC1CCc1ccc(NC(=O)C2CCCO2)cc1 (stereo not drawn),0.0,0.0,1.1,-9.2
COCCNC(=O)CCC1CCN(C(=O)C#Cc2ccccc2)CC1,1.5,-0.1,1.5,38.2*
Cc1ccc(C(=O)COC(=O)C2CCC2)cc1,-0.5,0.5,-3.7,8.9
O=c1c(C=NCCc2ccccn2)c(CSc2ccc(Cl)cc2)[nH]n1-c1nc2ccccc2s1,0.9,-0.1,65.1*,-0.1
O=C(CSc1nccc(=O)[nH]1)c1ccc(Cl)cc1,-0.5,0.1,14.4,-3.0
Nc1ccccc1SCC(=O)NC(c1ccccc1)c1ccccc1,2.7,-0.1,-1.7,-10.7
Cc1ccc(/C=C2/SC(=S)N(CCS(=O)(=O)O)C2=O)o1,0.8,-1.2,56.3*,6.4
N#CCN(CC#N)C(=O)COc1ccccc1,-0.3,-0.2,15.3,2.9
SMILES,GPR151 ag,FBW7 activator,MITF inh,TEAD-YAP block
CCCNc1cc(C)nc(Oc2ccccc2)n1,1.4,-0.1,-8.7,80.3*
Cc1[nH]n(-c2cccc(Cl)c2)c(=O)c1C=Nc1ccc(Cl)cc1Cl,-2.1,-0.3,2.9,-5.3
Cc1ccc2[nH]c(=O)c(CN(CCO)S(=O)(=O)c3cccc4nsnc34)cc2c1,1.8,0.0,11.2,48.1*
O=C(N/N=C/c1ccccn1)c1[nH]nc2c1CCc1ccccc1-2,-1.1,0.2,26.1,0.2
CCOc1c(Br)cc(C(N)=O)cc1OC,2.0,-0.2,-0.8,1.7
Cc1ccc(-c2cnn3c(N4CCN(C)CC4)ccnc23)cc1,0.1,-0.1,-11.7,-52.0
Cc1nc(OCc2nc3ccccc3s2)c2ccccc2n1,1.6,0.1,5.3,-36.4
CCN1C(C(=O)c2ccccc2)=C(NC(=O)c2ccc(Cl)cc2)c2ccccc2S1(=O)=O,-1.4,0.0,-0.4,7.8
CCCN(C(=O)c1ccc(Cl)cc1)c1c(C)n(C)n(-c2ccccc2)c1=O,-1.2,3.2*,2.7,-5.9
COc1ccc([N+](=O)[O-])c(S(=O)(=O)N2CCCC2C(=O)O)c1 (stereo not drawn),0.2,0.0,1.2,7.9
COC(=O)c1c(N2C(N)=C(C#N)C(c3ccccc3)C3=C2CCCC3=O)sc2c1CCCC2 (stereo not drawn),0.1,0.0,-3.6,54.4*
O=C(OCc1cc(=O)oc2cc(O)c(O)cc12)c1cc(Cl)ccc1[N+](=O)[O-],0.7,0.0,64.0*,5.8
Cc1ccc(S(=O)(=O)Nc2ccccc2C(=O)Nc2ccc(-c3nc4ccccc4o3)cc2)cc1,0.5,1.6,19.4,38.9*
COc1cc(-c2ccc(NC(=O)Nc3ccccc3C)c(OC)c2)ccc1NC(=O)Nc1ccccc1C,-1.7,0.5,13.7,45.1*
CCCNS(=O)(=O)c1ccc(F)c(C(=O)Nc2ccc(Br)cc2)c1,-1.4,-0.1,-7.2,4.5
Cc1nc(C)n(-c2ccc(Nc3cc(-c4nn(-c5ccccc5C#N)cc4-c4ccccc4)ccn3)cc2)n1,-2.4,0.0,19.3,32.9*
CCOC(=O)c1c(NC(=O)c2ccccc2OC)sc2c1CC(C)(C)OC2,-0.2,-0.1,0.5,-0.2
COCC[n+]1c(C)cc(/C=C2\Sc3ccccc3N2C)cc1C,0.2,-0.1,-7.2,76.0*
O=C1N/C(=C/c2ccc(C(F)(F)F)cc2)C(=O)N1Cc1ccc(Br)cc1,1.4,0.0,-3.5,19.4
COc1ccc(-c2nc(NCCO)c3ncn(-c4ccsc4)c3n2)cc1,1.0,0.1,3.1,61.5*
O=C(c1ccc2c(=O)n(-c3ccccc3)c(=S)[nH]c2c1)N1CCCCC1,-0.4,0.0,8.8,42.9*
CC(=O)Nc1cccc(-c2ccc(NCCc3ccncc3)nc2)c1,0.1,0.0,-2.9,-57.0
CCN(CC)C(=O)C1=C(C)Nc2ncnn2C1c1cccnc1 (stereo not drawn),-0.1,0.1,11.6,-3.9
N#C/C(=C/Nc1ccc(C(N)=O)cc1)c1nc(-c2ccc3c(c2)OCO3)cs1,1.0,0.0,-7.3,-1.3
COc1ccc(C(NC(C)=O)c2cc([N+](=O)[O-])c3cccnc3c2O)cc1 (stereo not drawn),0.5,-0.6,47.9,-7.7
SMILES,GPR151 ag,FBW7 activator,MITF inh,TEAD-YAP block
CC(=O)NC(c1ccccc1Cl)c1cc([N+](=O)[O-])c2cccnc2c1O (stereo not drawn),-0.7,-0.8,89.8*,4.5
CCN1/C(=C/c2cccc[n+]2C)Sc2ccccc21,2.4,0.0,-2.4,46.5*
COc1ccc(O)c(/C=N/NC(=O)c2cccc(Br)c2)c1,-0.5,-0.1,14.7,57.9*
CCOC(=O)C1=C(c2ccccc2)N=c2s/c(=C/c3cn(C)c4ccccc34)c(=O)n2C1c1ccc(OC)cc1 (stereo not drawn),-0.9,-0.1,-14.3,-13.7
COc1ccccc1NC(=O)c1cnn(-c2ccccc2)c1-n1cccc1,0.6,0.7,13.6,-3.0
O=C(N/N=C/c1ccc([N+](=O)[O-])o1)c1ccc(F)cc1,-1.3,-0.1,0.7,36.8*
CCOc1ccc(NC(=O)c2cnn3ccccc23)cc1,-5.7,1.2,10.4,94.1*
CCc1ccc(CN2CCC(C(=O)NCc3ccco3)CC2)cc1,-1.3,1.1,48.2,8.8
COc1cccc(NC(=O)CN2CCN(Cc3nc(-c4ccc(F)cc4)cs3)CC2)c1,4.1,-0.1,15.2,33.4*
COc1cccc(/C=N/NC(=O)c2ccc(Cn3nc(C)cc3C)cc2)c1O,0.1,-0.1,28.5,52.6*
